The term inhibition denotes the drop in the measured response relative to a control, in per cent.

The target of experiment [1] is T1, Inhibitor of nuclear factor kappa-B kinase subunit epsilon (Homo sapiens) (UniProt Q14164).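 Further: reported values are averaged percent inhibition figures against human IKKε.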
T1 sequence (whole entry): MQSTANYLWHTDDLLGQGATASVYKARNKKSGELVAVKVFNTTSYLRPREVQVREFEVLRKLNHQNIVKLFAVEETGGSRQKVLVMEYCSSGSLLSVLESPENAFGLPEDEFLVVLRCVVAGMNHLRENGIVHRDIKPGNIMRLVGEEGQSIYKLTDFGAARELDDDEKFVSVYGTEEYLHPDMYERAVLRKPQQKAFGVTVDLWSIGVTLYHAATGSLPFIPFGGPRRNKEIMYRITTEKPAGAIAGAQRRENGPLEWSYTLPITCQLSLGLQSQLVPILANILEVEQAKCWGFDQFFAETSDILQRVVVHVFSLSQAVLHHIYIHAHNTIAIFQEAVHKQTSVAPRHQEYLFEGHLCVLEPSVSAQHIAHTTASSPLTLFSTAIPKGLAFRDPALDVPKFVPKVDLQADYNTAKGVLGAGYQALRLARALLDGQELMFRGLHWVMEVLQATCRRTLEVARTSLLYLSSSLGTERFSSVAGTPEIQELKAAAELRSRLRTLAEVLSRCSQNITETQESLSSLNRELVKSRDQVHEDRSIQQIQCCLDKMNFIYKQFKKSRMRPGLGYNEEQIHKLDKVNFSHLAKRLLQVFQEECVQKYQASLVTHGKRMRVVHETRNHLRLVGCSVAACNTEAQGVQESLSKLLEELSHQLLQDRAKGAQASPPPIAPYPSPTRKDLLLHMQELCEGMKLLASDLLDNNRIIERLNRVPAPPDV
As to conditions: at 1 µM.

Experiment [2] has as its target T2, Serine/threonine-protein kinase Nek1 (Homo sapiens) (UniProt Q96PY6).
T2 sequence (whole entry): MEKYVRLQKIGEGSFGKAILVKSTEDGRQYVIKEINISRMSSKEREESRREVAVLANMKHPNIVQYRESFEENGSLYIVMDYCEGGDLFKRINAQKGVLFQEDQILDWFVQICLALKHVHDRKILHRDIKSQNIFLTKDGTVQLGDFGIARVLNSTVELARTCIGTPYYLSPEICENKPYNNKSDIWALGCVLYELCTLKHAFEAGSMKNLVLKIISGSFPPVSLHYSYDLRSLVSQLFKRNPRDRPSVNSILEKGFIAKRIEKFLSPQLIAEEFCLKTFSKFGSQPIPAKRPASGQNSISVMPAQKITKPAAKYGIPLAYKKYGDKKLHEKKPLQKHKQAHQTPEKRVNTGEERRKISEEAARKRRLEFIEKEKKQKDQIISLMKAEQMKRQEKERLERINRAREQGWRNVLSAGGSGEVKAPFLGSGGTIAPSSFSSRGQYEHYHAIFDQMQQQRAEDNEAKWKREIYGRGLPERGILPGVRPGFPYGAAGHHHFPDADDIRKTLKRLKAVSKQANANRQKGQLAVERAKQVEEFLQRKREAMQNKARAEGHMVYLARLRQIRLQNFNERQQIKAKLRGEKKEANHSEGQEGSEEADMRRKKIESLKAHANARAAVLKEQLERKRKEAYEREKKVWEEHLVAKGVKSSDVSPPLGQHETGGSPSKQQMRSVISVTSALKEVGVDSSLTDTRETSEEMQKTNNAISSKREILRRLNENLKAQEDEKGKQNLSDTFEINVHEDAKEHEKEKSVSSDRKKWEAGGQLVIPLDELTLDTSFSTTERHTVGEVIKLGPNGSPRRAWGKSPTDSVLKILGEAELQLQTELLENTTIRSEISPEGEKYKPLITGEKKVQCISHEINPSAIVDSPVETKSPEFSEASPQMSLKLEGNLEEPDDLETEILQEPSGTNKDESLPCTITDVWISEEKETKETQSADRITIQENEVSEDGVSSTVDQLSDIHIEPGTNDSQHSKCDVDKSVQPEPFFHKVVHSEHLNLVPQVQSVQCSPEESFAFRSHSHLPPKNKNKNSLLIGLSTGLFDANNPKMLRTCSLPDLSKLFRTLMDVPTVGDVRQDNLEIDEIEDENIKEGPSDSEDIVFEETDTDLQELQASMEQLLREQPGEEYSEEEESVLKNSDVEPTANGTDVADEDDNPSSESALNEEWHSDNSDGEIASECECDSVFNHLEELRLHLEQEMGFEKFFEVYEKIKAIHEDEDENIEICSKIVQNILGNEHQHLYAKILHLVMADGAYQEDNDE
As to conditions: at 0.1 µM.

In experiment [3] the target is T2, Serine/threonine-protein kinase Nek1 (Homo sapiens). The note with it: at 1 µM.
The target of experiment [4] is T3, Serine/threonine-protein kinase Nek2 (Homo sapiens) (UniProt P51955).
T3 sequence (whole entry): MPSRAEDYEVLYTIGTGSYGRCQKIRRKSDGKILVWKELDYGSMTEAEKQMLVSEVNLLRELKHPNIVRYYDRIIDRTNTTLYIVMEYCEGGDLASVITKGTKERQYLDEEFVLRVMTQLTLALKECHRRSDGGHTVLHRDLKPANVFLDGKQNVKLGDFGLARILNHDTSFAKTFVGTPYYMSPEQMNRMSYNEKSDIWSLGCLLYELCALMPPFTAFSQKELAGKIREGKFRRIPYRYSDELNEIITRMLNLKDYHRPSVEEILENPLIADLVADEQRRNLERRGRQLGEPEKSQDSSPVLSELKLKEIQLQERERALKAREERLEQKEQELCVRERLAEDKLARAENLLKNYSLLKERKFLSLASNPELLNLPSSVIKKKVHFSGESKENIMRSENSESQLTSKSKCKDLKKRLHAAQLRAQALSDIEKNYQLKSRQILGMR
As to conditions: at 0.1 µM.

In experiment [5] the target is T3, Serine/threonine-protein kinase Nek2 (Homo sapiens). As to conditions: at 1 µM.
Experiment [6] has as its target Serine/threonine-protein kinase Nek6 (Homo sapiens) (UniProt Q9HC98). As to conditions: at 0.1 µM.
Experiment [7] has the same target. As to conditions: at 1 µM.
For experiment [8], the target named is Serine/threonine-protein kinase Nek7 (Homo sapiens) (UniProt Q8TDX7). The note with it: at 0.1 µM.
Sequence of Serine/threonine-protein kinase Nek7 (Homo sapiens) (Q8TDX7 whole entry, looked up): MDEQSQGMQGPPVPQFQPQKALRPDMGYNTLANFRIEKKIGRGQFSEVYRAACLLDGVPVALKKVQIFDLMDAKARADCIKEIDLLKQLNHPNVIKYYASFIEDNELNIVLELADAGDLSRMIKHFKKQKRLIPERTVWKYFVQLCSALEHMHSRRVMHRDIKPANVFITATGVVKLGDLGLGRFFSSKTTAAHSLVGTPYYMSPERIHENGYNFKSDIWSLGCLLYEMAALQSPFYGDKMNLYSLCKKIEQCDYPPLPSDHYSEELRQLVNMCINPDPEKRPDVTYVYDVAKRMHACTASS
Experiment [9] shares this target. As to conditions: at 1 µM.
Experiment [10] concerns the target T4, Serine/threonine-protein kinase Nek9 (Homo sapiens) (UniProt Q8TD19).
T4 sequence (whole entry): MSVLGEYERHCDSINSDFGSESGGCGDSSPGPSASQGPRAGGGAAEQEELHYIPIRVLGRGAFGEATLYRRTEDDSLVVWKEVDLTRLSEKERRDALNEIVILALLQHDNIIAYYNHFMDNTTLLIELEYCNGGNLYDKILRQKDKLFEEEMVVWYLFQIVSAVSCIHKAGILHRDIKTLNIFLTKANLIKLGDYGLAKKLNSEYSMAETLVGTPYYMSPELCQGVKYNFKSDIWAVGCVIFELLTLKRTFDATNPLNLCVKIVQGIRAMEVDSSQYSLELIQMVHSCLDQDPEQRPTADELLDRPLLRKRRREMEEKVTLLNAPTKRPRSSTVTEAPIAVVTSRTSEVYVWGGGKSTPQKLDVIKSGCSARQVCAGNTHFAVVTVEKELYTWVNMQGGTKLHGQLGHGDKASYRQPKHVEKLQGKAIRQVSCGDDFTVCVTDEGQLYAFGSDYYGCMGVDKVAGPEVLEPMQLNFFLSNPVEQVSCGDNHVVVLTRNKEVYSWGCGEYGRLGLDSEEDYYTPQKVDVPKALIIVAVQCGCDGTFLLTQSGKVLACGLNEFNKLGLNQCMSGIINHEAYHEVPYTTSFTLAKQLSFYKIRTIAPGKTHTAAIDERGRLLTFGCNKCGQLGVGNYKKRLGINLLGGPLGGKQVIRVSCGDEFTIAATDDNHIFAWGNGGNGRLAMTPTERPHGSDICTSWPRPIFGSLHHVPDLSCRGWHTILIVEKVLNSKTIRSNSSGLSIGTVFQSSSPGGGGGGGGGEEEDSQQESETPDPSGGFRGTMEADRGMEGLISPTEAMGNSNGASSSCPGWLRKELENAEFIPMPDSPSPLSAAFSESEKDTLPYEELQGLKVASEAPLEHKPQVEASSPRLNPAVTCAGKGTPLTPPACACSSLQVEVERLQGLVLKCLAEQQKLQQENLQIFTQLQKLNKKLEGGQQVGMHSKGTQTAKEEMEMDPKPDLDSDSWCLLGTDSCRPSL
As to conditions: at 0.1 µM.

Experiment [11] concerns the target T4, Serine/threonine-protein kinase Nek9 (Homo sapiens). The note with it: at 1 µM.
For experiment [12], the target named is Serine/threonine-protein kinase PLK1 (Homo sapiens) (UniProt P53350). The note with it: at 0.1 µM.
Sequence of Serine/threonine-protein kinase PLK1 (Homo sapiens) (P53350 whole entry): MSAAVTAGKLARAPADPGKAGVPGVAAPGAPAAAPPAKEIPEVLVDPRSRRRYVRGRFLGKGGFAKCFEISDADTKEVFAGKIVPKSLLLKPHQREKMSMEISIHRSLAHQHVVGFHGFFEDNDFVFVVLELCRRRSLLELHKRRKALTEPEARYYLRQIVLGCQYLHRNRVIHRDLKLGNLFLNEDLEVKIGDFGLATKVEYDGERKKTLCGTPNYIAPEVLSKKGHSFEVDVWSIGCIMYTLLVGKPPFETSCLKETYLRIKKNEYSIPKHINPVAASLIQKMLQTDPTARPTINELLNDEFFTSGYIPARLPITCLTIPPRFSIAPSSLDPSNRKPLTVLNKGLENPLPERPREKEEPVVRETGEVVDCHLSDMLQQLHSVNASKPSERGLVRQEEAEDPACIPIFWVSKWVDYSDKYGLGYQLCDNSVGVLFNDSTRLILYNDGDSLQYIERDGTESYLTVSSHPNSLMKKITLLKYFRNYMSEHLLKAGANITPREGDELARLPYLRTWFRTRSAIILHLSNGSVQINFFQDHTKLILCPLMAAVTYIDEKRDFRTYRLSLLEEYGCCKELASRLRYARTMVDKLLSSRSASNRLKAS
For experiment [13] the target is unchanged. As to conditions: at 1 µM.
Experiment [14] deals with T5, Dual specificity protein kinase TTK (Homo sapiens) (UniProt P33981).
T5 sequence (whole entry): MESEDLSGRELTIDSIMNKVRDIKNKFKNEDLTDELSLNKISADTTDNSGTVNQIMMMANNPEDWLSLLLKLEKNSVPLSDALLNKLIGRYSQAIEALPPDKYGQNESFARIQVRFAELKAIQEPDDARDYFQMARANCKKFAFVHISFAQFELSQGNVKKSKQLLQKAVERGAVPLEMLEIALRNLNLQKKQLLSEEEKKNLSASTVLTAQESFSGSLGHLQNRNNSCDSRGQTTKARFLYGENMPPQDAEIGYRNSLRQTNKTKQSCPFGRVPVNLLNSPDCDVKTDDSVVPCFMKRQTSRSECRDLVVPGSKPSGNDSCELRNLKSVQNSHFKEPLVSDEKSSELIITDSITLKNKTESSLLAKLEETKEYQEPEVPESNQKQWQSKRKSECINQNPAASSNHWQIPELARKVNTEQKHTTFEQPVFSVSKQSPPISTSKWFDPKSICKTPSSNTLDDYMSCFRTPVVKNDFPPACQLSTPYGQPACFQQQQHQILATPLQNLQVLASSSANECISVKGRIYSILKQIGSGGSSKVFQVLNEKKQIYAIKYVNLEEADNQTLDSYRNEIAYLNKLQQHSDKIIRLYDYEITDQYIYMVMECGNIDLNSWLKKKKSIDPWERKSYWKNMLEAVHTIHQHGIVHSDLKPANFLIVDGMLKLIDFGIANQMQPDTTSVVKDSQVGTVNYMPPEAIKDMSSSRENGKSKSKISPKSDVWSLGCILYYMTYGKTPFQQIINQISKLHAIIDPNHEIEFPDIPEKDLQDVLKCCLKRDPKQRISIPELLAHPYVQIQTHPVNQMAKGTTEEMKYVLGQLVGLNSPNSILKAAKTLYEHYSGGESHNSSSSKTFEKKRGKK
As to conditions: at 0.1 µM.

The subject of experiment [15] is T6, Receptor-type tyrosine-protein kinase FLT3 (Homo sapiens), P36888 [D835Y].
T6 sequence (whole entry): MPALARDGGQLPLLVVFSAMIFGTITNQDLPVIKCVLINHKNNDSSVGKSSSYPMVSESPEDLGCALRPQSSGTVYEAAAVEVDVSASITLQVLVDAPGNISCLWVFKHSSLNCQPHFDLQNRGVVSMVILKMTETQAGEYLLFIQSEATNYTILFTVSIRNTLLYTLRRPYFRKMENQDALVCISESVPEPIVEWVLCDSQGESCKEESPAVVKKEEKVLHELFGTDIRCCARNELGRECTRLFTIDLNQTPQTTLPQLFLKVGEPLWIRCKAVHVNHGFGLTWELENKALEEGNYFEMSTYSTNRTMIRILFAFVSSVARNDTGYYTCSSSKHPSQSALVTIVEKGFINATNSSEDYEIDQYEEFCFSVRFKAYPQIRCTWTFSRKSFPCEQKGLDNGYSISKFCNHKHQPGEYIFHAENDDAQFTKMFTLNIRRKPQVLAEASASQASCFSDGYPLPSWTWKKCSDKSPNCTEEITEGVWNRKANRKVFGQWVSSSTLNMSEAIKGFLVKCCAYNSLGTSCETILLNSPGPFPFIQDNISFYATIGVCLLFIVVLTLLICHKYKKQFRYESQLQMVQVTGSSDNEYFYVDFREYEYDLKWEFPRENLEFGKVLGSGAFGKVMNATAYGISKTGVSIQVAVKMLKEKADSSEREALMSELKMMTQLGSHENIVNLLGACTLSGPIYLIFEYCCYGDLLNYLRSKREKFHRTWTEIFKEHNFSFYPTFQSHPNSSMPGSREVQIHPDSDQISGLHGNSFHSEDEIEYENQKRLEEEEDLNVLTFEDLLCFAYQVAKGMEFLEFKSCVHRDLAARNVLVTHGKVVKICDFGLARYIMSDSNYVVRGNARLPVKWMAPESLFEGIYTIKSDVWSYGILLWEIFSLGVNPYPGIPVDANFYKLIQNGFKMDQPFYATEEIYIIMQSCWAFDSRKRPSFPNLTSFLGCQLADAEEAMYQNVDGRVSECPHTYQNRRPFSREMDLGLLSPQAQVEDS
The note with it: at 1 µM.

Experiment [16] concerns the target Vascular endothelial growth factor receptor 3 (Homo sapiens) (UniProt P35916). As to conditions: at 0.1 µM.
Experiment [17] has the same target. The note with it: at 1 µM.
Experiment [18] concerns the target Macrophage colony-stimulating factor 1 receptor (Homo sapiens) (UniProt P07333). As to conditions: at 0.1 µM.
For experiment [19] the target is unchanged. As to conditions: at 1 µM.
Experiment [20] concerns the target Tyrosine-protein kinase Fyn (Homo sapiens) (UniProt P06241). The note with it: at 0.1 µM.

Structures are written as SMILES.

Sequence of Vascular endothelial growth factor receptor 3 (Homo sapiens) (P35916 whole entry): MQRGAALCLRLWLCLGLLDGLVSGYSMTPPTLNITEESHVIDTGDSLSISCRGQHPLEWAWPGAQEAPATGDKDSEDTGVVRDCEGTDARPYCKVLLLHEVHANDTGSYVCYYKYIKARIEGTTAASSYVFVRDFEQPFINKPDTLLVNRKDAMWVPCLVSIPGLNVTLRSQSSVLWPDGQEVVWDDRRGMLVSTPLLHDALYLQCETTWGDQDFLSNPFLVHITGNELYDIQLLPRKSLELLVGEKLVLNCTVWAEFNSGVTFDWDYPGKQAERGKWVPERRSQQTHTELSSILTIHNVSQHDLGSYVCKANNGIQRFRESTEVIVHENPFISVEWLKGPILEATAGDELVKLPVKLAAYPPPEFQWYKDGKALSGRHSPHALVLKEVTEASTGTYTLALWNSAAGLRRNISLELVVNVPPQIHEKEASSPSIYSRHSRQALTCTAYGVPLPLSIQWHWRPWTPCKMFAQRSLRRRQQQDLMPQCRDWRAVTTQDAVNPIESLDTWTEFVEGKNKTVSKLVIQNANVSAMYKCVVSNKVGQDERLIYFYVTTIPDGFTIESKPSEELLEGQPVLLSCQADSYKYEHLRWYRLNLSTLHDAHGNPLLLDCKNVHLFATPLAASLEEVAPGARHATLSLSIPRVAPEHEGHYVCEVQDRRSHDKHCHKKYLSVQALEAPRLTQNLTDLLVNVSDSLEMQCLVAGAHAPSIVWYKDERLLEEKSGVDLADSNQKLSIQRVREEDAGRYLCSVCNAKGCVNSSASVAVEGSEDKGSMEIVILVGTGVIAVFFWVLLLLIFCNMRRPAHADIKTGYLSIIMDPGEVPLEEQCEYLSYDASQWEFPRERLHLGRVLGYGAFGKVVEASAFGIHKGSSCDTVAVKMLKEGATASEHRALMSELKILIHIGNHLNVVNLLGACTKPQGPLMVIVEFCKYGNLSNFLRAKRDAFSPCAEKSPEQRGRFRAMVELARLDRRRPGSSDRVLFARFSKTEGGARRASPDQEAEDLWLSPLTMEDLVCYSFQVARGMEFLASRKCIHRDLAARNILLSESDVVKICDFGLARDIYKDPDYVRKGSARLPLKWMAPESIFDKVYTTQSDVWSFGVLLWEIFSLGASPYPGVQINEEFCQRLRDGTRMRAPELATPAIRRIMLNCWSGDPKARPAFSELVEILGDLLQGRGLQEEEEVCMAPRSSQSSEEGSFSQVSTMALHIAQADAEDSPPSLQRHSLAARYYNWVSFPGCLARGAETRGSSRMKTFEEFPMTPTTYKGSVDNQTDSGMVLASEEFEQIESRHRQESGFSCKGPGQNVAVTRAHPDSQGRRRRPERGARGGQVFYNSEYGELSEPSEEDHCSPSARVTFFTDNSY
Sequence of Serine/threonine-protein kinase Nek6 (Homo sapiens) (Q9HC98 whole entry): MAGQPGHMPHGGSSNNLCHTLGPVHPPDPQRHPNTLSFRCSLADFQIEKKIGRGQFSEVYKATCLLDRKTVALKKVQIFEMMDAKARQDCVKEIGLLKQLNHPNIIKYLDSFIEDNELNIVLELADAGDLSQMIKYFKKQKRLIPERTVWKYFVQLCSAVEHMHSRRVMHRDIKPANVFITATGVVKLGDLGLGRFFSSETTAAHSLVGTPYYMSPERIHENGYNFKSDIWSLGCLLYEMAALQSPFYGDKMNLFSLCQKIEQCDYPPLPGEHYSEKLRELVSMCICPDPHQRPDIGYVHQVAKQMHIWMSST
Sequence of Macrophage colony-stimulating factor 1 receptor (Homo sapiens) (P07333 whole entry): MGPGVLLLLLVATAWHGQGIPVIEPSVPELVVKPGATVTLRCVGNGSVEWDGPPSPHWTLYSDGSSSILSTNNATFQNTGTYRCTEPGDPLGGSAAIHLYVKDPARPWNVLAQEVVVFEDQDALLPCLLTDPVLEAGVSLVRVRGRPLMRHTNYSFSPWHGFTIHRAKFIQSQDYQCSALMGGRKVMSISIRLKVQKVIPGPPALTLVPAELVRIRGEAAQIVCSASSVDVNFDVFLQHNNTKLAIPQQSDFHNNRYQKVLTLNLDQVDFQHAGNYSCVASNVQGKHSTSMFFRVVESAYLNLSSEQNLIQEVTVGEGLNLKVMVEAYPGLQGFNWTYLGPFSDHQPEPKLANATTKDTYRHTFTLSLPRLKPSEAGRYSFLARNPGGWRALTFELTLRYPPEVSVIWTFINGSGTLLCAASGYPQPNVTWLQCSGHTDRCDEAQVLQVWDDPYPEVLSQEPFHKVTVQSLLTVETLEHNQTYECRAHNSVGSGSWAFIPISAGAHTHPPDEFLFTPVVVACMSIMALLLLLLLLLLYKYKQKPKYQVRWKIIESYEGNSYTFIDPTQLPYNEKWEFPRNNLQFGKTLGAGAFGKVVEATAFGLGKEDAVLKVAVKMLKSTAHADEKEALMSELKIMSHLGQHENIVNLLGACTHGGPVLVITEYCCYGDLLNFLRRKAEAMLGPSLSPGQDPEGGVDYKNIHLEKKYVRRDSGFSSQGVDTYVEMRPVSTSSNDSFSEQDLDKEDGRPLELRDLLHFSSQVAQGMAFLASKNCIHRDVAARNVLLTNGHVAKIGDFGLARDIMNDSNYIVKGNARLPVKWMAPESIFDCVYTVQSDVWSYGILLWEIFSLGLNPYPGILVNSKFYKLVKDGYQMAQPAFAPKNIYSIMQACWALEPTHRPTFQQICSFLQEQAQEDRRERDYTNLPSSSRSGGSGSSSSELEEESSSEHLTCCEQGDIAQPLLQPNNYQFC
Sequence of Tyrosine-protein kinase Fyn (Homo sapiens) (P06241 2-537 limits assumed): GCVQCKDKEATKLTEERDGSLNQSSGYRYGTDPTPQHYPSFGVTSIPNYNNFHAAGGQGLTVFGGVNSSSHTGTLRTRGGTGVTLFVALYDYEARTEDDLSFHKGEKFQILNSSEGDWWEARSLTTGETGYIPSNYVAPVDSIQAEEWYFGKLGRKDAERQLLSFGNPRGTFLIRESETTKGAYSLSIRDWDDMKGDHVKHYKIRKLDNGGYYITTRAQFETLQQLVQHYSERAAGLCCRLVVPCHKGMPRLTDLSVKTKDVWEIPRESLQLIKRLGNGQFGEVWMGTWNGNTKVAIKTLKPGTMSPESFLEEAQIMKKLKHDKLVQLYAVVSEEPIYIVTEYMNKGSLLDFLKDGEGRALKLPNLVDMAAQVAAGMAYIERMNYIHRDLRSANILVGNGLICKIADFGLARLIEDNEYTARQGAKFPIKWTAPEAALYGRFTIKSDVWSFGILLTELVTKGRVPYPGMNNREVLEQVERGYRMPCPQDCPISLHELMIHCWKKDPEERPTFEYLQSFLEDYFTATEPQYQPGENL

Turning to `Cc1ccc2c(c1)/C(=N/Nc1ccc(S(N)(=O)=O)cc1)C(=O)N2`, the inhibition was -2.89% in experiment [1]; -0.29% in experiment [2]; 1.65% in [3]; 0.94% in experiment [4]; 0.07% in experiment [5]; -2.33% in experiment [6]. The inhibition in experiment [7] is -1.82%; in experiment [8] it was 2.58%; in [9] it was 2.3%; in experiment [10] it was 2%; in experiment [11], 4.02%; in experiment [12] it was 0.67%. The inhibition came to 1.12% in experiment [13]; 7.53% in experiment [14]; 10.8% in experiment [15]; 2.09% in experiment [16]; 14.6% in [17]; 2.64% in [18]. Also, the inhibition came to 16.7% in experiment [19] and 1.22% in experiment [20].

Source of the values: ChEMBL document CHEMBL1961873, “Compounds: GSK PKIS; Assays: Nanosyn kinase panel” (2012).
